Compound activity (PubChem)
pPAFAH FP inh – pPAFAH (human) enzyme inhibition; Q13093; 330,000 compounds, 1.5% hits; recombinant pPAFAH, FP-rhodamine probe fluorescence polarization; inhibition, % at 3.39 µM;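 active = inhibition above the mean inhibition across the screen plus 3 SD, cut at about 25% in these data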;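 note: inhibitors block binding of the rhodamine activity-based probe so polarization drops; 0% = enzyme with DMSO and 100% = wells lacking pPAFAH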
Rin1 Abl inh – human Rin1-Abl interaction inhibition; P00519+Q13671; TR-FRET Rin1/Abl binding, biochemical; inhibition, % at 7.35 µM; 360,000 compounds, 0.4% hits; in the data active = inhibition above about 5%, passing the limit was not always enough
Target sequence (P00519 whole entry, looked up): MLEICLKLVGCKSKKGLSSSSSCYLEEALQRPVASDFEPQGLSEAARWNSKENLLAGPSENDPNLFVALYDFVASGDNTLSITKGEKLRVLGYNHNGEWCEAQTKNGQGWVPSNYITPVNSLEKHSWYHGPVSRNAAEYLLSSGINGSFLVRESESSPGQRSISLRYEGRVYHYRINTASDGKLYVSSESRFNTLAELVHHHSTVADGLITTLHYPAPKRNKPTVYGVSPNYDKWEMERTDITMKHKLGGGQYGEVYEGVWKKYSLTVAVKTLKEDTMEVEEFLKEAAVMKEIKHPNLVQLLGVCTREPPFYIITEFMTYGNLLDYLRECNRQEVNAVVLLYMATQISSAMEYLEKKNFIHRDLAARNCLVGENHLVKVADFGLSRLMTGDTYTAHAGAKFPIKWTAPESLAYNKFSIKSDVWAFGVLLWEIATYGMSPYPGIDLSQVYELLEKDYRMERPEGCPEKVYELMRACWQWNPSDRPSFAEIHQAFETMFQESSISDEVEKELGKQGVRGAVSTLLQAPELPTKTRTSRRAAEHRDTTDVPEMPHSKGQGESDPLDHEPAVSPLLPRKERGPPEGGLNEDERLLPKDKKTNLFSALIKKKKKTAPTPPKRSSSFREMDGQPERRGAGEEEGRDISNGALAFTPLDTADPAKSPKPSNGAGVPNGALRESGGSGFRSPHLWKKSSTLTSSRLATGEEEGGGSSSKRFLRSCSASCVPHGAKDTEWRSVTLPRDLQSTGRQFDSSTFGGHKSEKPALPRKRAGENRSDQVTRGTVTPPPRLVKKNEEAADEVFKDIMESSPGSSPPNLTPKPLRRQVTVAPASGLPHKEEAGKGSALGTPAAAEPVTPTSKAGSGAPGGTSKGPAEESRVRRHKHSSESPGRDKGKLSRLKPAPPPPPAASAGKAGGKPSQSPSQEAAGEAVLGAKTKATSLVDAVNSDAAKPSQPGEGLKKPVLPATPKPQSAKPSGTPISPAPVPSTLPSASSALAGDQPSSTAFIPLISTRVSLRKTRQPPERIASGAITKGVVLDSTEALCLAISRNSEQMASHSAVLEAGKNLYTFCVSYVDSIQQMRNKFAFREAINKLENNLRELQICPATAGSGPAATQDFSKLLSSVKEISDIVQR
Target sequence (Q13671 whole entry, looked up): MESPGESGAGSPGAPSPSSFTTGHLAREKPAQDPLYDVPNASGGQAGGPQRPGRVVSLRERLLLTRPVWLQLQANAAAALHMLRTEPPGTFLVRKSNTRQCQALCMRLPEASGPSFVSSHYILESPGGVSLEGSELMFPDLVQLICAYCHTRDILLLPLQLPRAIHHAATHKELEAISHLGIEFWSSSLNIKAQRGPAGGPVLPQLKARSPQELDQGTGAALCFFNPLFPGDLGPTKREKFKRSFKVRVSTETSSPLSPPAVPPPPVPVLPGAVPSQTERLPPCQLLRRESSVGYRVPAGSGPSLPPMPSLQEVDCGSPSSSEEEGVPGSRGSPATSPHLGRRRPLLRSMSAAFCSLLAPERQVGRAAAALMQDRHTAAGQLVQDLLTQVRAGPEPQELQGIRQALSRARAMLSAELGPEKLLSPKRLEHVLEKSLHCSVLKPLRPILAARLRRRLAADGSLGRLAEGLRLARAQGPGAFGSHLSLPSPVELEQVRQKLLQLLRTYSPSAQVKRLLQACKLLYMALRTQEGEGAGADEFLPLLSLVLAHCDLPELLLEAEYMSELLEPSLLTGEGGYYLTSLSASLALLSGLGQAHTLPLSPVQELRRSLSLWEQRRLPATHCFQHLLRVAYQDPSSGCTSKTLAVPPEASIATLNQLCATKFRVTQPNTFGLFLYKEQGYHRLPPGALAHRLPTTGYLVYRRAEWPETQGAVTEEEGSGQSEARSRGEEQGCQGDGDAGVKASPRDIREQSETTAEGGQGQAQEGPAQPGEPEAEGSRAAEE
PAFAH1B2 FP inh – inhibitors of human PAFAH1B2 | P68402 | recombinant PAFAH1B2, FP-rhodamine activity probe, fluorescence polarization | inhibition, % at 3.39 µM | 340,000 compounds, 1.2% hits;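 active = inhibition above the mean of all tested compounds plus 3 SD, cut at about 24% in these data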;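 note: 0% = enzyme with DMSO and 100% = wells lacking PAFAH1B2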
PAFAH1B3 inh – inhibitors of human PAFAH1B3; recombinant PAFAH1B3, FP-rhodamine probe, fluorescence polarization; inhibition, % at 3.39 µM; 340,000 compounds, 0.28% hits;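 active = inhibition above the screen-wide average of all tested compounds plus 3 SD, cut at about 25% in these data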;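 note: 0% = enzyme with DMSO only and 100% = wells lacking PAFAH1B3 protein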
PAFAH2 FP inh – inhibitors of human PAFAH2 | recombinant PAFAH2, FP-rhodamine activity probe, fluorescence polarization | Q99487 | inhibition, % at 3.39 µM | 340,000 compounds, 0.99% hits;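 active = inhibition above the mean over all tested compounds plus 3 SD, cut at about 30% in these data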;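 note: inhibitors block probe labeling of enzyme so polarization drops; 0% = enzyme with DMSO and 100% = wells lacking PAFAH2 protein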
E coli Lon inh – E. coli protease La inhibition | P0A9M0 | purified E. coli Lon protease, fluorescence polarization | inhibition, % at 7.94 µM | 360,000 compounds, 0.42% hits | AID 602123; in the data active = inhibition above about 13%, passing the limit was not always enough;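 note: 0% = enzyme with probe and DMSO and 100% = no enzyme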
* hit, by the source's call. Shown are actives, neighbours in structure and some others; about 3.1% of the full set was active somewhere.

How did COc1ccccc1NC(=O)COC(=O)/C=C/c1ccccc1[N+](=O)[O-] do in these assays?
pPAFAH FP inh: 25.9*; Rin1 Abl inh: -2.4; PAFAH1B2 FP inh: 3.3; PAFAH1B3 inh: 8.3; PAFAH2 FP inh: 11.6; E coli Lon inh: -6.2

What do the screens show for `CC12CC3CC(C)(C1)CC(C(=O)NNC(=O)c1ccncc1)(C3)C2`?
pPAFAH FP inh: 3.2; Rin1 Abl inh: -0.3; PAFAH1B2 FP inh: 25.4*; PAFAH1B3 inh: 11.6; PAFAH2 FP inh: 8.3; E coli Lon inh: -4.7

Results for Cc1ccc(S(=O)(=O)/N=C2\SC(CC(=O)Nc3ccc(F)cc3)C(=O)N2c2ccccc2)cc1 (stereo unspecified) ?
pPAFAH FP inh: 3.0; Rin1 Abl inh: -0.2; PAFAH1B2 FP inh: 32.1*; PAFAH1B3 inh: -1.3; PAFAH2 FP inh: -5.3; E coli Lon inh: 8.0

What do the screens show for `O=C(O)c1ccc(-n2cccc2/C=C2/NC(=O)N(c3cccc(Cl)c3)C2=O)cc1`?
Rin1 Abl inh: 1.0; PAFAH1B2 FP inh: 9.3; PAFAH1B3 inh: 8.5; PAFAH2 FP inh: 19.9; E coli Lon inh: -7.2

How did Cc1ccc(NC(=O)c2ccc3c(c2)NC(=O)CS3)nc1 do in these assays?
pPAFAH FP inh: 3.4; Rin1 Abl inh: 0.5; PAFAH1B2 FP inh: 3.3; PAFAH1B3 inh: 6.3; PAFAH2 FP inh: 7.0; E coli Lon inh: -12.2

How did Cc1ccc(Nc2c(-c3ccccn3)nc3ccc(C)cn23)cc1 do in these assays?
pPAFAH FP inh: 28.1*; Rin1 Abl inh: 0.3; PAFAH1B2 FP inh: 7.9; PAFAH1B3 inh: 5.4; PAFAH2 FP inh: -3.3; E coli Lon inh: -3.6

Results for C/C(=N\NC(=O)c1ccc([N+](=O)[O-])cc1)c1c(O)cc(C)oc1=O ?
pPAFAH FP inh: 6.1; Rin1 Abl inh: 2.6; PAFAH1B2 FP inh: 0.6; PAFAH1B3 inh: 3.4; PAFAH2 FP inh: 2.1; E coli Lon inh: -7.2

What do the screens show for `Cc1cc(NCCCn2ccnc2)n2nc(C)c(-c3ccc(Cl)cc3)c2n1`?
pPAFAH FP inh: 25.5*; Rin1 Abl inh: -1.1; PAFAH1B2 FP inh: 0.0; PAFAH1B3 inh: 4.9; PAFAH2 FP inh: 4.2; E coli Lon inh: 0.3

Results for Cc1cc(/C=C(\C#N)C(=O)OCC(=O)NC(=O)NC(C)(C)C)c(C)n1CCC(C)C ?
pPAFAH FP inh: 1.8; Rin1 Abl inh: 2.8; PAFAH1B2 FP inh: 2.1; PAFAH1B3 inh: -7.6; PAFAH2 FP inh: -0.2; E coli Lon inh: -6.0

What do the screens show for `O=C(CC1CC2CCC1C2)Nc1nc(-c2ccccn2)cs1` (stereo unspecified)?
pPAFAH FP inh: 4.6; Rin1 Abl inh: -3.5; PAFAH1B2 FP inh: 54.6*; PAFAH1B3 inh: 1.6; PAFAH2 FP inh: 6.2; E coli Lon inh: 7.9

What do the screens show for `Cc1cc2c(cc1S(=O)(=O)CCC(=O)Nc1cccc(C(F)(F)F)c1)OCC(=O)N2`?
pPAFAH FP inh: -3.9; Rin1 Abl inh: 1.8; PAFAH1B2 FP inh: -0.9; PAFAH1B3 inh: 1.0; PAFAH2 FP inh: -1.2; E coli Lon inh: -2.2

How did Cn1c(=O)c2[nH]c(SCc3cccnc3)nc2n(C)c1=S do in these assays?
Rin1 Abl inh: 5.7; PAFAH1B2 FP inh: 1.2; PAFAH1B3 inh: 0.1; PAFAH2 FP inh: 9.9; E coli Lon inh: -6.6

Results for COc1ccc(OC)c(Nc2nc(-c3sc(NC(=O)CC(C)C)nc3C)cs2)c1 ?
pPAFAH FP inh: 30.4*; Rin1 Abl inh: 2.4; PAFAH1B2 FP inh: 8.3; PAFAH1B3 inh: 10.1; PAFAH2 FP inh: 2.9; E coli Lon inh: -3.9

What do the screens show for `CCC1CCCCN1C(=O)c1cc(S(=O)(=O)N2CCOCC2)ccc1C` (stereo unspecified)?
pPAFAH FP inh: -0.5; Rin1 Abl inh: 6.2; PAFAH1B2 FP inh: 4.1; PAFAH1B3 inh: -3.3; PAFAH2 FP inh: 0.8; E coli Lon inh: -15.0

How did Cc1ccc(CNC(=O)COC(=O)CCOc2ccc(C)cc2)cc1 do in these assays?
pPAFAH FP inh: 27.0*; Rin1 Abl inh: -0.1; PAFAH1B2 FP inh: 7.3; PAFAH1B3 inh: -0.7; PAFAH2 FP inh: -6.1; E coli Lon inh: -9.7

How did Cc1c(N=Cc2cc3c(cc2[N+](=O)[O-])OCO3)cccc1[N+](=O)[O-] do in these assays?
pPAFAH FP inh: 49.1*; Rin1 Abl inh: 4.9; PAFAH1B2 FP inh: 8.8; PAFAH1B3 inh: -0.7; PAFAH2 FP inh: 6.2; E coli Lon inh: 7.3

What do the screens show for `Cn1c(C(=O)Nc2ccc3c(c2)OCO3)cc2c(=O)n(C)c3ccccc3c21`?
pPAFAH FP inh: -4.5; Rin1 Abl inh: -3.1; PAFAH1B2 FP inh: -1.5; PAFAH1B3 inh: 1.2; PAFAH2 FP inh: -1.1; E coli Lon inh: -4.3

What do the screens show for `CC(C)(C)c1ccc(OCCC(=O)OCC(=O)NCc2ccccc2)cc1`?
pPAFAH FP inh: 25.8*; Rin1 Abl inh: 1.1; PAFAH1B2 FP inh: 7.3; PAFAH1B3 inh: -0.6; PAFAH2 FP inh: -0.1; E coli Lon inh: -4.8

Results for CC(=O)c1c(C)oc2ccc(NS(=O)(=O)c3ccc(C)cc3)cc12 ?
pPAFAH FP inh: -3.5; Rin1 Abl inh: 4.1; PAFAH1B2 FP inh: 3.9; PAFAH1B3 inh: 7.3; PAFAH2 FP inh: 2.1; E coli Lon inh: 2.5

Results for c1ccc(OCc2nn3c(Cn4nnc5ccccc54)nnc3s2)cc1 ?
pPAFAH FP inh: 12.5; Rin1 Abl inh: -4.5; PAFAH1B2 FP inh: 24.4*; PAFAH1B3 inh: -4.4; PAFAH2 FP inh: -0.4; E coli Lon inh: 4.0

Results for O=C(c1cccc(Oc2ccc([N+](=O)[O-])cc2Cl)c1)N1CCCCC1 ?
pPAFAH FP inh: 18.6; Rin1 Abl inh: 3.2; PAFAH1B2 FP inh: 1.1; PAFAH1B3 inh: 2.5; PAFAH2 FP inh: -1.9; E coli Lon inh: -1.5

What do the screens show for `O=C(c1cccs1)N1C[C@H](O)[C@@H](n2cc(C3CC3)nn2)C[C@@H]1c1ccccc1`?
Rin1 Abl inh: -2.4; E coli Lon inh: -4.1

What do the screens show for `N#C/C(=C(/O)COC(=O)c1ccc(C#N)cc1)c1nc2ccccc2s1`?
pPAFAH FP inh: 25.4*; Rin1 Abl inh: 2.3; PAFAH1B2 FP inh: 5.7; PAFAH1B3 inh: 8.5; PAFAH2 FP inh: 12.1; E coli Lon inh: -21.9

How did O=C(c1ccc(CS(=O)Cc2ccc(Cl)cc2)o1)N1CCN(c2ccc(F)cc2)CC1 (stereo unspecified) do in these assays?
pPAFAH FP inh: 29.5*; Rin1 Abl inh: 0.9; PAFAH1B2 FP inh: 11.3; PAFAH1B3 inh: 3.2; PAFAH2 FP inh: 0.9; E coli Lon inh: -15.1

What do the screens show for `O=C(c1ccccc1)c1ccc2nc(-c3ccc(NC(=O)c4ccccc4Br)cc3)[nH]c2c1`?
pPAFAH FP inh: -55.6; Rin1 Abl inh: -2.7; PAFAH1B2 FP inh: -29.5; PAFAH1B3 inh: -48.3; PAFAH2 FP inh: -50.1; E coli Lon inh: -4.3

Results for O=C(O)c1cc(O)c2c(c1)[C@@H]([C@H]1c3cc(C(=O)O)cc(O)c3C(=O)c3c(O[C@@H]4O[C@H](CO)[C@@H](O)[C@H](O)[C@H]4O)cccc31)c1cccc(OC3O[C@H](CO)[C@@H](O)[C@H](O)[C@H]3O)c1C2=O (stereo partly specified) ?
pPAFAH FP inh: 96.9*; Rin1 Abl inh: 8.3; PAFAH1B2 FP inh: 78.3*; PAFAH1B3 inh: 75.9*; PAFAH2 FP inh: 86.0*; E coli Lon inh: -7.9

Results for CC(=O)Nc1ccc(NC(=O)c2cc(=O)c3ccccc3o2)cc1 ?
pPAFAH FP inh: 27.7*; Rin1 Abl inh: 0.1; PAFAH1B2 FP inh: 3.5; PAFAH1B3 inh: 5.4; PAFAH2 FP inh: 0.6; E coli Lon inh: -6.3
